The text below walks through data of PubChem BioAssay (EPA / NIEHS).

Several values for one entry are separate records, joined by “and”; a condition that tells them apart may be missing. Equal values may be shown once. Records with an inconclusive call do not appear. Some structures have more than one record in an assay (separate samples or runs), and their calls can disagree. Activity calls are given as the source filed them. Rule for the calls: active = hit-call score of the fitted dose curve at least 0.9, where 1 is the maximum; inconclusive = response in the unintended direction; inactive = score below 0.9.

Chain of Mitogen-activated protein kinase 3 (Homo sapiens) (P27361 whole entry, looked up): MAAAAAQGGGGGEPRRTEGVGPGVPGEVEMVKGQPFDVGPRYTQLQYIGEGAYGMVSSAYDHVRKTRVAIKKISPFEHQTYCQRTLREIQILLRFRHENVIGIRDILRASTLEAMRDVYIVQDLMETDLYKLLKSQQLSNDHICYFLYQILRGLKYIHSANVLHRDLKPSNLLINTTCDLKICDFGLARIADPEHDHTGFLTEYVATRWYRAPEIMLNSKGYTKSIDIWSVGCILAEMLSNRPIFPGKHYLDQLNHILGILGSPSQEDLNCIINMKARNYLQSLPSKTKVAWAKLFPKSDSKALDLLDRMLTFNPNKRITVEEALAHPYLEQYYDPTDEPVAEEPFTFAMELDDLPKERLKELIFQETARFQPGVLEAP

In one test the target is human Janus Kinase 2 (Jak2), JAK2 (gene 3717) (UniProt O60674). In words: NVS_ENZ_hJak2: NovaScreen (NVS) Enzymatic Assay for human Janus Kinase 2 (Jak2) (AID 2283169). The method, boiled down: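 Cell-free recombinant human JAK2 enzyme activity assay, fluorescence/electrophoretic mobility shift read 1 h after dosing. Screened in duplicate at 25 uM, then concentration-response up to 50 uM; activity as signal loss relative to DMSO.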
Chain of human Janus Kinase 2 (Jak2), JAK2 (gene 3717) (O60674 whole entry, looked up): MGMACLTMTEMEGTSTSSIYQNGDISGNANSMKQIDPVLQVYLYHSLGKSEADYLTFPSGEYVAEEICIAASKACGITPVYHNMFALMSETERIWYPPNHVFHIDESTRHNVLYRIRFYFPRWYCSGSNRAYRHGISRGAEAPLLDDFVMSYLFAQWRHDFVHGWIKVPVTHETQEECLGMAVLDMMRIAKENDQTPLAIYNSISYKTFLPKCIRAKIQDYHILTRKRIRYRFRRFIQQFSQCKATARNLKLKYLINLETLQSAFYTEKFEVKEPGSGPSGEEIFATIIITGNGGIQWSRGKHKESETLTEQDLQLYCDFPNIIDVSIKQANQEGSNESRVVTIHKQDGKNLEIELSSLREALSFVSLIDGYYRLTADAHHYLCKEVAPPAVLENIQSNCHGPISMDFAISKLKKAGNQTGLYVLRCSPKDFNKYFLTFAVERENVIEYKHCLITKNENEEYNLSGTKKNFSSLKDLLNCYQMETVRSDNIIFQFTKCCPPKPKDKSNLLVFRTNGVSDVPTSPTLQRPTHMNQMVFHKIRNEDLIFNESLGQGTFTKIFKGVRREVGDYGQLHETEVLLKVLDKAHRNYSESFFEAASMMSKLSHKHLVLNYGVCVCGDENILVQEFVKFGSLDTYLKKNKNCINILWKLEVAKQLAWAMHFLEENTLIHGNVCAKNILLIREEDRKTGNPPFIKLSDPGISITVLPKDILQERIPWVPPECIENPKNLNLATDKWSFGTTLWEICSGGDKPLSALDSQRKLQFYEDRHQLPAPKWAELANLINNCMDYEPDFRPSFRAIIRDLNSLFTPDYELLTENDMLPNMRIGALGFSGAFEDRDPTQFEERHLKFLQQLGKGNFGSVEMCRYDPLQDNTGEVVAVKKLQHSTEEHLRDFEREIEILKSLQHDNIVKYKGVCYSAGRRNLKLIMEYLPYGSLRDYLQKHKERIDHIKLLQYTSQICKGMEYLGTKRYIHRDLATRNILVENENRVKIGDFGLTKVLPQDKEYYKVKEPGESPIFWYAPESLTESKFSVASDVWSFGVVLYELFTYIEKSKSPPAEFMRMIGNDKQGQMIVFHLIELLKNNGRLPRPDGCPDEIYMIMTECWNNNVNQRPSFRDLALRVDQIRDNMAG
Consider `c1ccc2[nH]c(-c3cscn3)nc2c1`, for which the AC50 was 2.27 µM (active).
Same read-out and setting: the figure for `N[C@@H](Cc1cc(I)c(Oc2ccc(O)c(I)c2)c(I)c1)C(=O)O` is 5.49 µM (active).
The same measure, in the same setting: to `O=C(c1ccc(O)cc1O)c1ccc(O)cc1O` belongs 21 µM (active).
For the compound `CC(C)(c1ccc(O)cc1)c1ccc(O)cc1`, the compound was called inactive.
With `S=C(S)NCCNC(=S)S.[Mn+2].[S-]C([S-])=NCCN=C([S-])[S-].[Zn+2]`, the half-maximal activity concentration (AC50) was 7.51 µM (active) and 40.2 µM (active); the outcome was inactive.
As to `c1ccc(Nc2ccccc2)cc1`, the compound was classed as inactive.

In another test the target is human c-Jun N-terminal Kinases (JNK2), MAPK9 (gene 5601) (UniProt P45984). Nature of the test: NVS_ENZ_hJNK2: NovaScreen (NVS) Enzymatic Assay for human c-Jun N-terminal Kinases (JNK2) (AID 2283171). The method, boiled down: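 Cell-free recombinant human JNK2 activity assay; fluorescent substrate and product separated by electrophoretic mobility shift, read 1 h after dosing. Primary duplicate screen at 25 uM; actives run in concentration-response up to 50 uM, relative to DMSO.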
Chain of human c-Jun N-terminal Kinases (JNK2), MAPK9 (gene 5601) (P45984 whole entry, looked up): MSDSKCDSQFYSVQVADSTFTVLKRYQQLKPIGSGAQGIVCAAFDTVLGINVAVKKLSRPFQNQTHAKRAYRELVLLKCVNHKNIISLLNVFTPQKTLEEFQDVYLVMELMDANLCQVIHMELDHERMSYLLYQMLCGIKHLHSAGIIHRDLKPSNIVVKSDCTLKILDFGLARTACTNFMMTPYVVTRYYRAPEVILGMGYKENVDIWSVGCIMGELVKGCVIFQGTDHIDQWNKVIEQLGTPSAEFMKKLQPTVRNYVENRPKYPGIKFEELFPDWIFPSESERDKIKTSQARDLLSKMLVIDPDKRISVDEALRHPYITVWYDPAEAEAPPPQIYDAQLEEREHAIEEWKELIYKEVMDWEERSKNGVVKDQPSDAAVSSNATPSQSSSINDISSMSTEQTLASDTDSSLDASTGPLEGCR
As to `CC(C)CCCCCCc1ccc(O)cc1`, the compound was classed as inactive.
With `CC(C)(c1ccc(O)cc1)c1ccc(O)cc1`, the compound was classed as inactive.
Take `S=C(S)NCCNC(=S)S.[Mn+2].[S-]C([S-])=NCCN=C([S-])[S-].[Zn+2]`: the outcome was inactive.
The same measure, in the same setting: the entry for `COCCO` is “inactive”.
Take `O=C(O)C1(C(=O)Nc2ccc(Cl)cc2Cl)CC1`: the AC50 was 25 µM (active).

The target in the next test is human LYN Proto-Oncogene, Src family Tyrosine Kinase (LynA), LYN (gene 4067) (UniProt P07948). In words: NVS_ENZ_hLynA: NovaScreen (NVS) Enzymatic Assay for human LYN Proto-Oncogene, Src family Tyrosine Kinase (LynA) (AID 2283173). As for the experimental part: NVS_ENZ_hLynA is a biochemical, single-readout assay that uses extracted gene-proteins in a cell-free assay. Measurements were taken 1 hour after chemical dosing in a 384-well plate.NVS_ENZ_hLynA is one of one assay component(s) measured or calculated from the NVS_ENZ_hLynA assay. It is designed to make measurements of enzyme activity, a form of enzyme reporter, as detected with fluorescence intensity signals by Fluorescence and electrophoretic mobility shift technology.Data from the assay component NVS_ENZ_hLynA was analyzed into 1 assay endpoint. This assay endpoint, NVS_ENZ_hLynA, was analyzed in the positive analysis fitting direction relative to DMSO as the negative control and baseline of activity. Using a type of enzyme reporter, loss-of-signal activity can be used to understand changes in the enzymatic activity as they relate to the gene LYN. Furthermore, this assay endpoint can be referred to as a primary readout, because this assay has produced multiple assay endpoints where this one serves a enzymatic activity function. To generalize the intended target to other relatable targets, this assay endpoint is annotated to the kinase intended target family, where the subfamily is non-receptor tyrosine kinase.
Chain of human LYN Proto-Oncogene, Src family Tyrosine Kinase (LynA), LYN (gene 4067) (P07948 whole entry, looked up): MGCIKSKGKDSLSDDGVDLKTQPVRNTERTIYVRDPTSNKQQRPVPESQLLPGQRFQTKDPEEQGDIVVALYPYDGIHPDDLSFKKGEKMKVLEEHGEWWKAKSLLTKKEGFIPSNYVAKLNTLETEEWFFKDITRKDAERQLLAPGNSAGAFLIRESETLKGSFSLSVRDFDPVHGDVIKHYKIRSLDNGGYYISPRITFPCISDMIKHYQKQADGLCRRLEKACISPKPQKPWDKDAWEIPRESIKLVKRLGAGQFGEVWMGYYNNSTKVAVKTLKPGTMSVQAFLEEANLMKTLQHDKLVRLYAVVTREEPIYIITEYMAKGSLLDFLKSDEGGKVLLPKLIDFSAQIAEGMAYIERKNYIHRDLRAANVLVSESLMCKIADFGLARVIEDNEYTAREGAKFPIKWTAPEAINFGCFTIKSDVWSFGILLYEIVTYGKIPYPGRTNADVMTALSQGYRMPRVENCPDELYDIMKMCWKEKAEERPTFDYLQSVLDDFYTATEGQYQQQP
Binding assays used specific radioligands (tritiated, iodinated) with non-radioactive competitive displacement ligands in agonist or antagonist protocols (as indicated) and various reference compounds and inhibitors to titrate specific binding to receptors and transporters. Most enzyme assays (CYPs, kinases, phosphatases, proteases, HDACs) used recombinant protein and specific substrates (fluorescence mostly, some colorimetric and radioactive) and inhibitors, followed by a biochemical separation of substrate and product. All assays for the biochemical HTS were initially run in duplicate at a single concentration (10 uM for CYP450 assays and 25 uM for all others). […]
With `COC(=O)c1ccccc1C(=O)O`, the compound was classed as inactive.
As to `O=C(c1ccc(O)cc1O)c1ccc(O)cc1O`, the result was inactive.
As for `N#CSCSc1nc2ccccc2s1`, the call was inactive.

For a further test, the target named is Mitogen-activated protein kinase 3 (Homo sapiens) (UniProt P27361). In words: NVS_ENZ_hMAPK3: NovaScreen (NVS) Enzymatic Assay for human Mitogen-Activated Protein Kinase 3 (MAPK 3) (AID 2283177). The method, boiled down:
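Cell-free enzymatic assay with recombinant protein and specific substrate; fluorescence and electrophoretic mobility shift read-out 1 h after dosing. Primary screen duplicate at 25 uM; actives then run in concentration-response up to 50 uM, loss of signal versus DMSO.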
As for `Oc1ccc(C(c2ccc(O)cc2)C(Cl)(Cl)Cl)cc1`, the compound was classed as inactive.
Regarding `CC(C)CCCCCCc1ccc(O)cc1`, the compound was called inactive.
`S=C([S-])NCCNC(=S)[S-].[Mn+2]`: the AC50 is 10 µM (active).
On to `COC(=O)c1ccccc1S(=O)(=O)NC(=O)Nc1nc(OC(F)F)cc(OC(F)F)n1`, for which the result was inactive.
Still for that read-out and setting: to `CC(C)(c1ccc(O)cc1)c1ccc(O)cc1` belongs “inactive”.
With `S=C(S)NCCNC(=S)S.[Mn+2].[S-]C([S-])=NCCN=C([S-])[S-].[Zn+2]`, the AC50 was 6.76 µM (active) and 25 µM (active).
Regarding `O=C(Nc1ccc([N+](=O)[O-])cc1Cl)c1cc(Cl)ccc1O`, the outcome was inactive.

In a further test the target is human MAP Kinase-Activated Protein Kinase 2 (MAPKAPK2), MAPKAPK2 (gene 9261) (UniProt P49137). Nature of the test: NVS_ENZ_hMAPKAPK2: NovaScreen (NVS) Enzymatic Assay for human MAP Kinase-Activated Protein Kinase 2 (MAPKAPK2) (AID 2283178). The method, boiled down: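 Cell-free recombinant human MAPKAPK2 activity measured by fluorescence with electrophoretic mobility shift separation of substrate and product, 1 hr after dosing. Loss of signal versus DMSO; primary screen at 25 uM, concentration-response up to 50 uM.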
Chain of human MAP Kinase-Activated Protein Kinase 2 (MAPKAPK2), MAPKAPK2 (gene 9261) (P49137 whole entry, looked up): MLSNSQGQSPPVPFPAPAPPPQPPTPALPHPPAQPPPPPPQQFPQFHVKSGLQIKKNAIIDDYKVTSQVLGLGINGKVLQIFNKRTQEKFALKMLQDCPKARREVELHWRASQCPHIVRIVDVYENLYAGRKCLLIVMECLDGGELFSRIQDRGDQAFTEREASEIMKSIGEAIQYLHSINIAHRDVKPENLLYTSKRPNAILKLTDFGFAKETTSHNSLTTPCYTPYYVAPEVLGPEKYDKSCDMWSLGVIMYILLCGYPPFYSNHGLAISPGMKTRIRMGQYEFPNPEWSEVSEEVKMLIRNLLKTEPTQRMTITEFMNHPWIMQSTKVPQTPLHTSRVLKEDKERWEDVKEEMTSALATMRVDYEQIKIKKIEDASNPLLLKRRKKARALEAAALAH
In the case of `CC(C)CCCCCCc1ccc(O)cc1`, the call was inactive.
As for `S=C([S-])NCCNC(=S)[S-].[Mn+2]`, the AC50 was 468 nM (active).
For `COC(=O)c1ccccc1S(=O)(=O)NC(=O)Nc1nc(OC(F)F)cc(OC(F)F)n1`, the outcome was inactive.
On the same count and under the same terms, the entry for `N[C@@H](Cc1cc(I)c(Oc2ccc(O)c(I)c2)c(I)c1)C(=O)O` is “inactive”.
For `S=C(S)NCCNC(=S)S.[Mn+2].[S-]C([S-])=NCCN=C([S-])[S-].[Zn+2]`, the AC50 is 408 nM (active) and 399 nM (active).
`N#CSCSc1nc2ccccc2s1`: the compound was called inactive.
Regarding `COc1nc(C)nc(NC(=O)NS(=O)(=O)c2ccccc2OCCCl)n1`, the AC50 was 36200 nM (active).
Regarding `O=C(O)C1(C(=O)Nc2ccc(Cl)cc2Cl)CC1`, the result was inactive.
Same read-out and setting: the entry for `O=C(Nc1ccc([N+](=O)[O-])cc1Cl)c1cc(Cl)ccc1O` is “inactive”.

Broadly, the AC50 is the midpoint of the concentration-response curve, whichever way the signal moves.
